# Most compounds without a hit are left out; they make up all but 3.5% or so of the library.
# FBW7 activator: FBW7 E3 ligase activators, primary screen, biochemical, AlphaScreen, human; F-box/WD repeat-containing protein 7 (Homo sapiens), Q969H0; AlphaScreen FBW7–phospho-cyclin E peptide binding, activator screen; normalized activity (activation), % at 26.1 µM; 650,000 tested, 0.13% active; in the data active = normalized activity above about 1.9%;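 also: purified mutant Fbw7 with reduced substrate affinity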
# MITF inh: MITF inhibitors, primary screen, biochemical, AlphaScreen, human; 650,000 tested, 0.91% active; AlphaScreen MITF homodimerization, bead proximity signal; inhibition, % at 2.6 µM; AID 1259374, 2018; in the data active = inhibition above about 50%;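 also: 0% = vehicle wells with protein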
# GPR151 ag: activators of human GPR151, primary screen, cell-based, PathHunter beta-arrestin, luminescence; 650,000 tested, 1% active; activation, % at 11.2 µM; PathHunter beta-arrestin GPR151 cells; G-protein coupled receptor 151 (Homo sapiens), Q8TDV0; in the data active = activation above about 4.9%;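 also: 0% = median of compound wells and 100% = cells with positive control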
# Target sequence (Q8TDV0 whole entry, looked up): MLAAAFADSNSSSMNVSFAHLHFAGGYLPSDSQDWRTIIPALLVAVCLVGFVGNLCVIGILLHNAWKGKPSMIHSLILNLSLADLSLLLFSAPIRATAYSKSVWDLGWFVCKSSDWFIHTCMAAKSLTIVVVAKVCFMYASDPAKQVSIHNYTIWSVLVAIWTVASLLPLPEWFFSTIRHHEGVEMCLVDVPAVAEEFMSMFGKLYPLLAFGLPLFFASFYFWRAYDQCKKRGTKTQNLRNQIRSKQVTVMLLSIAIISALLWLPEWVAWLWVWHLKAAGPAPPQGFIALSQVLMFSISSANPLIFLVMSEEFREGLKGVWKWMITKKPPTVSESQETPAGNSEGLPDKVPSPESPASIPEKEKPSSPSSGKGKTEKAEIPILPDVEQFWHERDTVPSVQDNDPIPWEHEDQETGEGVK
# TEAD-YAP inh: TEAD-YAP interaction inhibition, primary screen, TEAD-YAP interaction inhibitor project, luminescence, HEK-TIYL cells; TEAD-Gal4/YAP UAS-luciferase luminescence; inhibition, % at 9.12 µM; 640,000 tested, 1.4% active; in the data active = inhibition above about 32%;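 also: 0% = median of test compound wells and 100% = reference inhibitor wells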
# GPR151 confirm: GPR151 activators, triplicate retest, confirmation, cell-based, PathHunter beta-arrestin, luminescence; 6,700 tested, under 10 active; GPR151 PathHunter beta-arrestin cells, 90 min; % of EA-reagent control over plate median; AID 1508609, 2020; activation, % at 11.2 µM; shares compounds with GPR151 ag;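 active = mean percent activation across replicates above the confirmation screen cutoff of 4.91%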
# GPR119 ag: GPR119 activators in beta-arrestin cells, counter-screen for GPR151 activator project, cell-based, PathHunter beta-arrestin, luminescence, triplicate; shares compounds with GPR151 ag; 90 min; 0 = compound-well median, 100 = enzyme-acceptor control; activation, % at 11.2 µM; 6,700 tested, 0.3% active;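 active = mean percent activation in the counterscreen above 29.09%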;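 also: counterscreen on off-target GPR119 to flag nonselective hits from the GPR151 activator screen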
# Active calls of the source: *; / = no result shown; ! = a repeat was not active.
SMILES,FBW7 activator,MITF inh,GPR151 ag,TEAD-YAP inh,GPR151 confirm,GPR119 ag
O=C(CN1C(=O)CCC1=O)Nc1ccc(Cl)c(C(F)(F)F)c1,0,1,6.6*,-5,0,6
O=C(NCC(O)C(=O)N1CCOCC1)c1cc(Nc2ccc3[nH]ncc3c2)ccn1 (stereo not drawn),0,0,-1,4,/,/
O=c1c2c3c(sc2[nH]c(=S)n1-c1ccccc1)CN(Cc1ccccc1)CC3,0,2,5.3*,9,0,-6
COc1ccccc1C(=O)N1CCN(C(=O)c2cccnc2)CC1,0,0,2,1,/,/
CCC(=O)N1C(=O)CC(C)N(C(=O)CC)c2ccccc21 (stereo not drawn),0,-7,5.9*,1,0,-1
O=C(O)C1=Nc2cccc3cccc(c23)N1,0,0,0,2,/,/
CCc1cccc(C)c1NC(=O)COc1ccc(C(C)C)cc1,0,-23,3,-7,/,/
O=S(=O)(C1CC1)N1CCN(C2CCCCC2)CC1,0,4,1,-2,/,/
CS(=O)(=O)N1CCN(C(=S)NCc2ccc(Cl)cc2)CC1,0,13,6.8*,6,0,2
CCOC(=O)c1c(NC(=O)c2cccs2)sc(C(=O)Nc2ccc(OC)cc2OC)c1C,0,-1,5.2*,-4,1,4
CCOc1ccc(C(=O)NCCCCCC(=O)O)cc1,0,12,-1,20,/,/
O=C(c1ccc(OCCN2CCCCC2)cc1)c1c(-c2ccc(O)cc2)sc2cc(O)ccc12,0,-11,5.0*!,-12,-1,-10
COc1ccc(-c2cc3nc(C)c(C)c(Cl)n3n2)cc1,0,-3,3,3,/,/
Cc1ccc(C)c(-c2cc(C(=O)NN3CCOCC3)c3ccccc3n2)c1,0,-2,5.4*,-2,-1,-10
COc1ccccc1NC(=O)c1c(NC(=O)CCC(=O)O)sc2c1CCC(C(C)(C)C)C2 (stereo not drawn),0,-11,1,-4,/,/
Fc1ccc(CNc2ccc3ncc(-c4ccc5c(c4)OCO5)n3n2)cc1,0,12,8.4*,23,0,4
CCN1CCC(CNC(=O)c2nn(CC3CC3)c3c2CN(Cc2ccc4c(c2)OCO4)CC3)C1 (stereo not drawn),0,5,0,1,/,/
C=CCSc1nnc(NC(=O)C2CC(=O)N(c3ccc4c(c3)OCCO4)C2)s1 (stereo not drawn),0,-7,4,8,/,/
CCNC(=O)c1ccc2[nH]c(C)c(C)c2c1,0,6,0,-32,/,/
C=CCS/C(=C(/C#N)C(N)=O)c1cc2c([nH]1)CCCC2,0,6,8.6*,-2,0,5
O=C(NC1CCOC1)c1cc(COc2ccc3ncccc3c2)on1 (stereo not drawn),0,-3,5.2*,19,0,-13
Cc1ccc(CN2CCNC(=O)C2CC(=O)N2CCN(Cc3csc(C)n3)CC2)o1 (stereo not drawn),0,-4,5.1*,2,0,2
CC(=O)c1ccc(S(=O)(=O)N(CCCO)Cc2cc3c(C)cc(C)cc3[nH]c2=O)cc1,0,-19,0,-56,/,/
Cc1ccc(-n2cnc3cc(C(=O)NCCc4ccccc4)ccc32)c(C)c1,0,-7,5.5*,6,0,-12
CCc1ccccc1NC(=O)Cn1c(-c2nonc2N)nc2ccccc21,0,-1,1,7,/,/
CCNc1nc(NCCc2ccc(O)cc2)c2ncn(-c3ccsc3)c2n1,0,10,0,17,/,/
COc1ccc2nc3sc(C(=O)Nc4cccc(C(C)=O)c4)c(N)c3cc2c1,0,-11,5.3*,-75,0,23
O=C(c1ccco1)N1CCN(c2nccn3c(-c4cccc(F)c4)cnc23)CC1,0,3,1,-16,/,/

# Screens as filed in PubChem BioAssay.
